A selection: hits, their analogues and other compounds. The true share with any hit is near 0.92%.
LAP4-GFP MLPCN: modulators of TOR pathway LAP4-GFP in S. cerevisiae | S. cerevisiae LAP4-GFP multiplex, flow cytometry GFP, 3 h; median GFP as percent of DMSO wells | GFP response vs DMSO, % at 10 µM | 320,000 compounds, 0.34% hits;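 active = GFP response vs DMSO above a set limit, about the screen mean plus 3 SD, cut at about 150% in these data; inconclusive = under 70 cell events counted for the yeast strain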
CIT2-GFP yeast: yeast TOR pathway CIT2-GFP modulation. S. cerevisiae CIT2-GFP strain, flow cytometry, 3 h; 100 means same as DMSO wells. GFP response vs DMSO, % at 10 µM. 320,000 compounds, 0.065% hits. AID 2029;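 active = GFP response relative to DMSO above a set limit, near the screen mean plus 3 SD, cut at about 150% in these data; inconclusive = Fewer than 70 cells measured for a yeast strain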;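 note: ratio of well median GFP fluorescence to mean of DMSO wells on the plate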
MEP2 TOR yeast: alters MEP2-GFP fluorescence in TOR pathway yeast screen; S. cerevisiae MEP2-GFP strain, flow cytometry GFP, 3 h; 100% = DMSO control level; GFP response vs DMSO, % at 10 µM; 330,000 compounds, 0.51% hits; AID 2016;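 active = GFP response versus DMSO above a set limit, roughly screen mean plus 3 SD, cut at about 180% in these data; inconclusive = fewer than 70 cells counted for a yeast strain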;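 note: median GFP fluorescence of the barcode-gated MEP2-GFP cells per well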
RPL19A-GFP yeast: yeast TOR pathway RPL19A-GFP modulation; S. cerevisiae RPL19A-GFP strain, flow cytometry, 3 h; active compounds read low; percent response vs DMSO, % at 10 µM; 330,000 compounds, 0.3% hits;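 active = percent response vs DMSO below 50%; inconclusive = fewer than 70 events counted for the yeast strain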;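 note: median channel GFP fluorescence of the barcoded RPL19A-GFP strain; lower means less RPL19A-GFP as with rapamycin TOR inhibition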
AGP1 TOR yeast: modulators of TOR pathway AGP1-GFP in S. cerevisiae | 320,000 compounds, 0.02% hits | GFP response vs DMSO, % at 10 µM | S. cerevisiae AGP1-GFP multiplex flow cytometry, 3 h; GFP as percent of DMSO wells | AID 2066;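 active = GFP response relative to DMSO above a set limit, near screen average plus 3 SD, cut at about 150% in these data; inconclusive = fewer than 70 cells counted for the yeast strain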;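 note: median GFP channel fluorescence of the gated AGP1 strain per well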
Each line names hits and unclear results; the compound was inactive in the other large screens; [ ] = dose if it differs, or a comment.

COc1ccc(NC(=O)CN(c2ccccc2F)S(=O)(=O)c2ccc(C)cc2)cc1	none
NC(=O)c1nsc(C(=O)N(CC(=O)NCc2ccccc2)c2ccc(F)cc2)c1N	CIT2-GFP yeast inconclusive, MEP2 TOR yeast 308.7[may fluoresce violet]
Cc1cc(NC(=O)c2cccc(S(=O)(=O)N3CCOCC3)c2)no1	CIT2-GFP yeast inconclusive, MEP2 TOR yeast 536[may fluoresce violet], RPL19A-GFP yeast 40[may fluoresce violet] (no result: AGP1 TOR yeast)
CCN(CC)C(=O)c1sc(NC(=O)c2cccs2)c(C#N)c1C	none
CC(=O)COC(=O)C1=NN(c2ccccc2)C(=O)CC1	none
O=[N+]([O-])c1ccc(CSc2nc3ccccc3[nH]2)cc1	none
Cn1c(=O)c(C(=O)NCCc2ccc(Cl)cc2)c(O)c2ccccc21	CIT2-GFP yeast inconclusive, MEP2 TOR yeast 202[may fluoresce violet]
COc1cc(/C=N/NC(=O)c2cc3c(ccc4ccccc43)o2)cc(OC)c1O	CIT2-GFP yeast inconclusive, MEP2 TOR yeast 245[may fluoresce violet], RPL19A-GFP yeast 19[may fluoresce violet], AGP1 TOR yeast inconclusive
CCO[C@@H]1OC(C(=O)NC2CC2)=C[C@H](c2ccccc2)[C@H]1CCCO	CIT2-GFP yeast inconclusive, MEP2 TOR yeast 282.4[may fluoresce violet], RPL19A-GFP yeast 47.4[may fluoresce violet], AGP1 TOR yeast inconclusive
CCc1sc(C(=O)N2CCc3ccccc32)cc1C	LAP4-GFP MLPCN 158
Cc1ccc(SCC(=O)OCC(=O)NCCc2ccccc2)cc1C	none
COc1ccc(S(=O)(=O)N2CCC(C(=O)NCCc3c[nH]c4ccccc34)CC2)cc1	none
COc1ccccc1C(=O)Nc1ccc2c(c1)nc(CCNC(=O)c1ccco1)n2C	none
Cc1cccn2c(=O)c3cc(C(=O)NCCN4CCOCC4)c(=N)n(CCc4ccccc4)c3nc12	CIT2-GFP yeast inconclusive, MEP2 TOR yeast 209.6[may fluoresce violet], RPL19A-GFP yeast 47.0[may fluoresce violet]
COC(=O)C1=C(C)N(CCc2ccccc2)C(=O)C1	CIT2-GFP yeast inconclusive, MEP2 TOR yeast 189[may fluoresce violet], RPL19A-GFP yeast 44[may fluoresce violet], AGP1 TOR yeast inconclusive
CCN(CC)CCCN(Cc1cc2cc(OC)c(OC)cc2[nH]c1=O)C(=O)Nc1ccccc1	none
COc1ccc(NS(=O)(=O)c2ccc(N3CCOCC3)c(N)c2)cc1	none
O=C(CN(Cc1ccc(Cl)cc1)C(=O)CNS(=O)(=O)c1ccccc1)NCC1CCCO1 (stereo not given)	none
CC(SCc1ccccc1)C(=O)Nc1ccccc1F (stereo not given)	none
Cc1cccc(C(=O)NC(=S)NCc2ccccc2)c1	none
NC(=O)c1nsc(C(=O)N(CC(=O)NCc2ccccc2)c2cccc(F)c2)c1N	none
Cc1cccc(C)c1NC(=O)CNC(=O)c1c(-c2ccccc2)noc1C	none
O=S(=O)(c1cccc2nonc12)N1CCCCCC1	none
O=C(CNC(=O)c1ccc2c(c1)OCO2)N/N=C/c1cc(Br)ccc1O	none
Cc1nnc(NC(=O)C2CC(=O)N(C(C)c3ccccc3)C2)s1 (stereo not given)	none
O=C(O)c1ccc(N2C(=O)CC(N3CCN(c4cccc(C(F)(F)F)c4)CC3)C2=O)cc1 (stereo not given)	CIT2-GFP yeast inconclusive, MEP2 TOR yeast 602.6[may fluoresce violet], RPL19A-GFP yeast 38.5[may fluoresce violet], AGP1 TOR yeast inconclusive
Cc1cc(C)c(C(=O)N2CCCC(Nc3ccc(C)c(C)c3)C2)o1 (stereo not given)	none
COC(=O)c1c(NC(=O)Cc2cccs2)sc2c1CCCC2	CIT2-GFP yeast inconclusive, MEP2 TOR yeast 211[may fluoresce violet], AGP1 TOR yeast inconclusive
CN(C)CCCN1C(=O)C(=O)/C(=C(/O)c2ccncc2)C1c1ccccc1 (stereo not given)	CIT2-GFP yeast inconclusive, MEP2 TOR yeast 288.5[may fluoresce violet], RPL19A-GFP yeast 46.3[may fluoresce violet], AGP1 TOR yeast inconclusive
OCc1cc(Br)ccc1OCc1nc2ccccc2s1	none
CN(CC(=O)NCCc1ccc(Cl)cc1)S(=O)(=O)c1cccs1	LAP4-GFP MLPCN inconclusive, CIT2-GFP yeast inconclusive, MEP2 TOR yeast inconclusive, RPL19A-GFP yeast 19.6[may fluoresce violet], AGP1 TOR yeast inconclusive
O=C(O)CCn1c(=S)n(CCC(=O)O)c2ccccc21	none
O=C(COc1ccc(Br)cc1)Nc1ccccc1N1CCCC1	CIT2-GFP yeast inconclusive, MEP2 TOR yeast 529[may fluoresce violet]
O=C(C1CCN(S(=O)(=O)c2cccc3nonc23)CC1)N1CCCCC1	LAP4-GFP MLPCN inconclusive, CIT2-GFP yeast inconclusive, MEP2 TOR yeast inconclusive, RPL19A-GFP yeast 17[may fluoresce violet], AGP1 TOR yeast inconclusive

Compound activity deposited in PubChem BioAssay by NMMLSC.
